Results reported in the antibiotic and cytotoxicity screens of Wong et al. (2023).
Screen size: about 39,000 compounds; about 3,300 (8.5%) were called active. Many of the other results were omitted from the sample, so actives are more common in it than they were.

The compounds below were run on HepG2 (assay: cytotoxicity call (relative viability < 0.9)). Details: 10 µM.

Compound | cytotoxicity call
NC[C@@H](O)c1ccc2ccccc2c1 | inactive
C[C@@H]1CCCCO[C@@H](CN(C)C(=O)CCC(F)(F)F)[C@H](C)CN([C@H](C)CO)C(=O)c2cc(NC(=O)C3CCCCC3)ccc2O1 | inactive
CN1CCN(C(=O)C[C@@H]2C=C[C@H](NC(=O)Nc3ccccc3F)[C@H](CO)O2)CC1 | inactive
CN1CCN(C(=O)C[C@H]2CC[C@@H]3[C@H](COC[C@H](O)CN3S(=O)(=O)c3cccc(F)c3)O2)CC1 | inactive
CO[C@H]1CN(C)C(=O)c2ccc(NS(C)(=O)=O)cc2OC[C@@H](C)N(C(=O)CN(C)C)C[C@@H]1C | inactive
C[C@H](CO)N1C[C@H](C)[C@H](CN(C)C(=O)Nc2ccc(F)cc2)OCCCC[C@H](C)Oc2ccc(NC(=O)Nc3ccc(C(F)(F)F)cc3)cc2C1=O | inactive
COc1ccc(S(=O)(=O)N(C)C[C@H]2OCc3cnnn3CCCC(=O)N([C@H](C)CO)C[C@H]2C)cc1 | inactive
COc1ccc(C[C@H](N)C(=O)N[C@H]2[C@@H](O)[C@@H](n3cnc4c(N(C)C)ncnc43)O[C@@H]2CO)cc1 | active
C[C@H]1CN([C@@H](C)CO)C(=O)c2cc(C#Cc3ccccc3F)cnc2O[C@H]1CN(C)C(=O)C1CCOCC1 | inactive
C[C@H](CO)N1C[C@H](C)[C@H](CN(C)C(=O)Nc2cccc(C(F)(F)F)c2)OCc2ccccc2-c2ccccc2C1=O | inactive
COc1ccc(S(=O)(=O)Nc2cccc3c2O[C@H](CN(C)C(=O)Nc2c(C)noc2C)[C@H](C)CN([C@H](C)CO)C3=O)cc1 | inactive
C[C@H](CO)N1C[C@H](C)[C@@H](CN(C)CC2CCCCC2)Oc2ccc(NC(=O)Cc3cn(C)c4ccccc34)cc2CC1=O | inactive
C=CCNC1=C2C[C@@H](C)C[C@H](OC)[C@H](O)[C@@H](C)/C=C(\C)[C@H](OC(N)=O)[C@@H](OC)/C=C\C=C(/C)C(=O)NC(=CC1=O)C2=O | active
C[C@H]1CN([C@@H](C)CO)C(=O)c2cc(NC(=O)C3CCCCC3)ccc2O[C@@H]1CN(C)Cc1ccc(-c2ccccc2)cc1 | inactive
CCN1C[C@]23CN(C(=O)c4ccn[nH]4)C[C@@H](C[C@H]2S1(=O)=O)O3 | inactive
C[C@@H]1CN([C@@H](C)CO)C(=O)c2cccc(NC(=O)CCCCCC(=O)Nc3ccccc3N)c2O[C@@H]1CN(C)CC1CCCCC1 | active
Cc1n[nH]c(C)c1S(=O)(=O)N1CCCC1 | inactive
C[C@H](CO)N1C[C@H](C)[C@H](CN(C)Cc2ccccc2)OCCCC[C@H](C)Oc2ccc(NS(=O)(=O)c3ccc(F)cc3)cc2C1=O | inactive
COCC#Cc1ccc2c(c1)O[C@H](CN(C)S(=O)(=O)c1ccc(OC)cc1)[C@H](C)CN([C@H](C)CO)S2(=O)=O | inactive
C[C@H]1CN([C@@H](C)CO)C(=O)c2cc(NS(=O)(=O)c3ccc(Cl)cc3)ccc2O[C@H]1CN(C)Cc1ccc(C(=O)Nc2ccccc2N)cc1 | inactive
C[C@@H]1CN([C@@H](C)CO)C(=O)Cc2cc(NC(=O)Cc3ccccc3)ccc2O[C@H]1CN(C)Cc1ccc(C(F)(F)F)cc1 | inactive
Cc1noc(C)c1S(=O)(=O)N(C)C[C@H]1Oc2ccc(NC(=O)CCCN(C)C)cc2C(=O)N([C@H](C)CO)C[C@@H]1C | inactive
CCS(=O)(=O)Nc1ccc2c(c1)C(=O)N(C)[C@@H]1CC[C@@H](CC(=O)NCc3ccccc3F)O[C@H]1CO2 | inactive
C[C@H]1CN([C@@H](C)CO)C(=O)c2cc(C#CC3CC3)cnc2O[C@H]1CN(C)S(=O)(=O)c1cccc(F)c1 | inactive
COC(=O)C(CC#Cc1ccc2c(c1)[C@]1(C(=O)N2)[C@H](c2ccc(O)cc2)N2[C@H](c3ccccc3)[C@H](c3ccccc3)OC(=O)[C@H]2[C@@H]1C(=O)NC[C@H](O)c1ccccc1)C(=O)OC | inactive

Compound | cytotoxicity call
C[C@@H]1CCCCO[C@H](CN(C)Cc2ccc3c(c2)OCO3)[C@H](C)CN([C@@H](C)CO)C(=O)c2cc(NC(=O)Nc3ccc4c(c3)OCO4)ccc2O1 | active
C[C@H](CO)N1C[C@H](C)[C@@H](CN(C)Cc2ccncc2)Oc2ccc(NC(=O)Nc3ccc(C(F)(F)F)cc3)cc2CC1=O | active
Cc1ccc(S(=O)(=O)N(C)C[C@@H]2OCCCC[C@@H](C)Oc3ccc(NC(=O)Nc4ccc(C(F)(F)F)cc4)cc3C(=O)N([C@@H](C)CO)C[C@@H]2C)cc1 | inactive
Cc1noc(C)c1NC(=O)N(C)C[C@H]1Oc2c(NC(=O)Nc3cccc4ccccc34)cccc2C(=O)N([C@@H](C)CO)C[C@@H]1C | inactive
COc1ccc(S(=O)(=O)Nc2ccc3c(c2)CC(=O)N([C@@H](C)CO)C[C@H](C)[C@H](CN(C)Cc2ccc(Cl)c(Cl)c2)O3)cc1 | active
C[C@H]1CN([C@@H](C)CO)C(=O)c2cc(NC(=O)Nc3cccc4ccccc34)ccc2O[C@@H]1CN(C)C(=O)Nc1ccc(F)cc1 | inactive
Cc1noc(C)c1S(=O)(=O)Nc1ccc2c(c1)CC(=O)N([C@@H](C)CO)C[C@H](C)[C@@H](CN(C)Cc1ccc(Oc3ccccc3)cc1)O2 | inactive
C[C@H]1CCCCO[C@@H](CN(C)Cc2ccncc2)[C@@H](C)CN([C@@H](C)CO)C(=O)c2cc(NC(=O)CCC(F)(F)F)ccc2O1 | inactive
C[C@@H]1CN([C@H](C)CO)C(=O)c2cc(NS(=O)(=O)c3ccc(Cl)cc3)ccc2O[C@@H](C)CCCCO[C@@H]1CN(C)CC1CCCCC1 | active
CCCNC(=O)c1cc2c(c(-c3cccc(-c4cccc(F)c4)c3)n1)[C@H](CCO)N([S@@](=O)C(C)(C)C)C2 | inactive
COCCNC(=O)C[C@H]1C[C@H]2c3cc(NC(=O)CN(C)C)ccc3O[C@H]2[C@@H](CO)O1 | inactive
C[C@@H]1CN([C@@H](C)CO)C(=O)c2cc(NC(=O)Nc3ccc(F)cc3)ccc2O[C@@H]1CN(C)Cc1ccc(C(=O)Nc2ccccc2N)cc1 | inactive
C=CC[C@@H](CC(=O)N(CCO)Cc1ccccc1)C(=O)N[C@H](COC(=O)[C@@H](CC=C)Cc1ccc(F)cc1)Cc1c[nH]c2ccccc12 | active
C1CCC(C(CC2CCCCN2)C2CCCCC2)CC1.O=C(O)C=CC(=O)O (stereo not given) | active
C[C@@H]1CN([C@H](C)CO)C(=O)c2cc(NC(=O)Nc3ccccc3)ccc2O[C@@H]1CN(C)Cc1ccc(C(F)(F)F)cc1 | inactive
CCCNC(=O)c1cc2c(c(-c3cccc(-c4cccc(OC)c4)c3)n1)[C@H](CCO)N([S@@](=O)C(C)(C)C)C2 | inactive
O=S(=O)(NCC[C@H]1CC[C@H](NS(=O)(=O)c2ccccc2Cl)[C@@H](CO)O1)c1ccc(F)cc1 | active
C[C@@H]1CN([C@H](C)CO)C(=O)c2cc(C#CC(C)(C)O)cnc2O[C@H]1CN(C)Cc1cccc(C(=O)O)c1 | inactive
COc1ccc(S(=O)(=O)Nc2ccc3c(c2)C(=O)N([C@@H](C)CO)C[C@H](C)[C@H](CN(C)Cc2ccc(C(=O)O)cc2)OCCCC[C@@H](C)O3)cc1 | inactive
CC(C)(C)NCC(O)COc1ccccc1C1CCCC1.O=S(=O)(O)O (stereo not given) | active
C[C@@H]1CN([C@H](C)CO)C(=O)CCCn2cc(nn2)CO[C@@H]1CN(C)C(=O)Nc1ccccc1C(F)(F)F | active
C[C@@H]1CN([C@@H](C)CO)C(=O)c2ccccc2-c2ccccc2CO[C@@H]1CN(C)C(=O)c1cc(Cl)cc(Cl)c1 | inactive
C[C@H](CO)N1C[C@H](C)[C@H](CN(C)S(=O)(=O)c2ccc(Cl)cc2)OCCCC[C@H](C)Oc2ccc(NC(=O)NC3CCCCC3)cc2C1=O | inactive
C[C@H](CO)N1C[C@H](C)[C@@H](CN(C)Cc2ccc(Cl)c(Cl)c2)Oc2ccc(NC(=O)CCC(F)(F)F)cc2CC1=O | inactive
C[C@H]1CN([C@@H](C)CO)S(=O)(=O)c2ccc(C#CC3(O)CCCC3)cc2O[C@H]1CN(C)C(=O)Nc1ccccc1 | inactive

Compound | cytotoxicity call
C[C@H]1CN([C@@H](C)CO)C(=O)Cc2cc(NC(=O)Cn3cnnn3)ccc2O[C@H]1CN(C)C(=O)Nc1ccc2c(c1)OCO2 | inactive
O=C(NCCNS(=O)(=O)c1cccc2nonc12)[C@H]1COc2ccccc2O1 | inactive
CC(N)(Cc1ccc(O)c(O)c1)C(=O)O (stereo not given) [listing 2 of 2 here] | inactive
C=CCC[C@H](Cc1ccc(F)cc1)C(=O)O[C@@H](CNC(=O)[C@@H](CC=C)CC(=O)N[C@H](CO)Cc1ccccc1)c1ccccc1 | inactive
C[C@@H]1CN([C@@H](C)CO)C(=O)CCCn2cc(nn2)CO[C@@H]1CN(C)S(=O)(=O)c1ccc(C#N)cc1 | inactive
COc1cccc(-c2ccc3c(c2)O[C@H](CN(C)C(=O)C2CCC2)[C@H](C)CN([C@H](C)CO)S3(=O)=O)c1 | inactive
Cc1ccc(S(=O)(=O)N(C)C[C@@H]2OCCCC[C@H](C)Oc3ccc(NC(=O)c4ccccc4)cc3C(=O)N([C@H](C)CO)C[C@H]2C)cc1 | active
COc1ccc(NC(=O)N(C)C[C@H]2OCCCC[C@H](C)Oc3ccc(NS(=O)(=O)c4ccc(OC)cc4)cc3C(=O)N([C@H](C)CO)C[C@@H]2C)cc1 | inactive
Nc1ncnc2c1ncn2[C@@H]1O[C@H](C[C@@H](N)CC[C@H](N)C(=O)O)[C@@H](O)[C@H]1O | inactive
C[C@H](CO)N1C[C@H](C)[C@H](CN(C)C(=O)Nc2ccc(C(F)(F)F)cc2)Oc2ccc(NC(=O)C3CCCCC3)cc2CC1=O | inactive
Cc1noc(C)c1NC(=O)Nc1ccc2c(c1)CC(=O)N([C@@H](C)CO)C[C@H](C)[C@@H](CN(C)C(=O)NC(C)C)O2 | inactive
C[C@@H]1CN([C@H](C)CO)C(=O)Cc2cc(NC(=O)Nc3cccc4ccccc34)ccc2O[C@@H]1CN(C)Cc1ccccc1 | active
CO[C@@H]1CN(C)C(=O)c2cc(NC(=O)Nc3cccc(Cl)c3)ccc2OC[C@H](C)N(C(=O)Nc2c(C)noc2C)C[C@@H]1C | inactive
O=C(O)COCC(=O)NCc1ccco1 | inactive
CC(N)(Cc1ccc(O)c(O)c1)C(=O)O (stereo not given) [listing 1 of 2 here] | active
C[C@H](CO)N1C[C@H](C)[C@H](CN(C)C(=O)NC2CCCCC2)OCCCC[C@H](C)Oc2ccc(NC(=O)CCC(F)(F)F)cc2C1=O | inactive
C[C@@H]1CN([C@@H](C)CO)C(=O)c2cc(NS(=O)(=O)c3cn(C)cn3)ccc2O[C@@H](C)CCCCO[C@H]1CN(C)S(=O)(=O)c1cccs1 | inactive
C[C@H](CO)N1C[C@H](C)[C@H](CN(C)Cc2ccc3c(c2)OCO3)Oc2ccc(NS(C)(=O)=O)cc2C1=O | inactive
C[C@H]1CN([C@@H](C)CO)C(=O)c2cc(C#Cc3ccc(F)cc3)cnc2O[C@H]1CN(C)CC1CCOCC1 | inactive
CC1(C)OC(=O)C2(C(=O)O1)[C@@H](c1ccc(-c3cccc(Br)c3)cc1)CC(=O)C[C@H]2c1ccccc1 | inactive
Cn1cnc(S(=O)(=O)N2CC[C@H](O)[C@@H]2Cc2cnn(C)c2)c1 | inactive
C[C@H](CO)N1C[C@H](C)[C@H](CN(C)Cc2ccccc2)OCCCC[C@H](C)Oc2ccc(NS(=O)(=O)c3ccccc3)cc2C1=O | inactive
O=C(O)CCCN=C1NC(=O)CC(=O)N1 | inactive
COc1ccc(NC(=O)Nc2ccc3c(c2)C(=O)N([C@@H](C)CO)C[C@H](C)[C@@H](CN(C)CC2CCCCC2)OCCCC[C@H](C)O3)cc1 | inactive
CC(C)NC(=O)N(C)C[C@@H]1Oc2c(NS(=O)(=O)c3ccc(Cl)cc3)cccc2C(=O)N([C@H](C)CO)C[C@@H]1C | inactive
